Data as given in PubChem BioAssay AID588765 (NMMLSC, 2011).
Where “and” joins values, the source holds several entries; their conditions need not be identical. Identical values can stand only once. Out of some 1,100 compounds screened, fewer than 10 were called active.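 Rule for the calls: active = percent response below a set limit in fluorescence channel 1 and below 50% in channel 8; inactive = the rest.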 These entries were drawn from the full list.

Assay: fluorescent artefacts in FAP flow readout – cell-based, FAP fluorogen, flow cytometry, cherry pick 1, artefact control for beta2AR agonist internalization project, confirmation (AID 588765);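 note: low percent response here flags compound autofluorescence meaning a false positive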
Conditions: Am2.2 cells, fluorescence counterscreen, at 10 µM, stronger effect = lower value; percent response FL8: measured here: FL8 channel fluorescence
In the case of `CCN1CCC2(CC1)N=C(c1ccc(F)cc1)C(=S)N2C(=O)c1ccc(C)cc1`, the percent response FL1 is reported as 98.4% (inactive) and the percent response FL8 is reported as 96.3%.
For `Cc1ccc(Cl)cc1NC(=O)CN1CCN(S(=O)(=O)N2CCOCC2)CC1`, the percent response FL1 was 99.8% (inactive) and the percent response FL8 was 93.1%.
In the case of `CSc1ccc(CNC(=O)c2ccc(NC(=O)C3=CSCCO3)cc2)cc1`, the percent response FL1 is reported as 16.2% (inactive) and the percent response FL8 is reported as 99.4%.
For `Cc1ccc(Sc2cc(N3CCOCC3)nc(-c3ccccc3)n2)cc1`, the percent response FL1 was 29.8% (inactive) and the percent response FL8 was 111%.
For `COc1ccc(OC)c(NC(=O)c2sc3nc(C)cc(C)c3c2N)c1`, the percent response FL1 was 45.6% (inactive) and the percent response FL8 was 111%.
For `CC(=O)c1cccc(NC(=O)COc2ccc(S(=O)(=O)N3CCOCC3)cc2)c1`, the percent response FL1 was 112% (inactive) and the percent response FL8 was 104%.
In the case of `CCOc1ccccc1N1C(=O)CC(Sc2nccc(C)n2)C1=O` (stereo not drawn), the percent response FL1 is reported as 100% (inactive) and the percent response FL8 is reported as 97.2%.
For `O=C(C1CCN(c2nnc(-n3cccc3)s2)CC1)N1CCc2ccccc2C1`, the percent response FL1 was 128% (inactive) and the percent response FL8 was 104%.
For `COc1ccc2c(c1OC)C(=O)OC2Nc1nc(-c2ccccc2)cs1` (stereo not drawn), the percent response FL1 was 104% (inactive) and the percent response FL8 was 92.1%.
For `OC(CNCc1ccc(Cl)c(Cl)c1)c1ccccc1` (stereo not drawn), the percent response FL1 was 106% (inactive) and the percent response FL8 was 113%.
For `COc1ccc(OC)c(S(=O)(=O)N(C)CC(=O)N2CCN(c3ccccc3)CC2)c1`, the percent response FL1 was 95.4% (inactive) and 98.5% (inactive) and the percent response FL8 was 99.7% and 105%.
In the case of `CCOc1ccccc1NC(=O)COc1ccc(S(=O)(=O)N2CCCC2)cc1`, the percent response FL1 is reported as 110% (inactive) and the percent response FL8 is reported as 107%.
In the case of `COc1ccc(-c2ccnc(SCC(=O)N3CCOCC3)n2)cc1`, the percent response FL1 is reported as 103% (inactive) and the percent response FL8 is reported as 100%.
For `Cc1ccc(OCC(=O)Nc2ccc(-c3nc4ncccc4o3)cc2)cc1`, the percent response FL1 was 13.3% (inactive) and 14.1% (inactive) and the percent response FL8 was 113% and 112%.
